# Results reported in PubChem BioAssay (NCI).
# About 79,000 compounds went through this panel and 15% of them were active in at least one assay; those are over-represented in the sample as a whole. Values without a mark were called inactive. Cut-off read from the data, not from the text of the source: active = growth inhibition above about 70%; inactive = the rest. Where a SMILES comes first, the peptide text is derived from it. The star is where a group is joined. Cbz = O=C(OCc1ccccc1)*
# Assay: NCI Yeast Anticancer Drug Screen. Data for the bub3 strain (AID 167)
# Conditions: S. cerevisiae bub3 mutant strain, at 50.0 µM, stronger effect = higher value
# Summary of the method: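 Inhibition values come from growth of compound-treated mutant yeast normalised to vehicle-treated controls.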
row,SMILES,growth inhibition [%]
1,Cc1ccc(S(=O)(=O)C23N=NC(C)(C)C2C2CCC3C2)cc1 (stereo not given),-50.3
2,Cc1cc(=O)oc2c(-c3ccccc3)nnc(Cl)c12,18.1
3,O=C1CCC2(c3ccccc3)Nc3ncccc3N12 (stereo not given),23
4,CCOc1nc(C)cc(C(=O)OC)c1C#N,0.3
5,CC(=O)Nc1ccc(/C=N/Nc2c3ccccc3nc3ccccc23)cc1,6.75
6,COc1c2c(cc3c1[C@@H]1Oc4c(ccc(O)c4CC=C(C)C)[C@@H]1CO3)OC(C)(C)C=C2,44.5
7,C=CS(=O)(=O)CCCCCCCCCCCCCC,-5
8,Cc1nc(N)c2c(n1)C(Cc1ccccc1)N(C(=O)c1ccccc1)C2 (stereo not given),6.55
9,CC(=O)Oc1c(C)cc2c(c1C)C(C)CN2C(C)=O (stereo not given),-22.4
10,Cc1c(N(C)C)ccc2c(=O)c3cccc(CC(=O)O)c3oc12,-16.1
11,COc1cc2c(cc1OC)C(c1ccccc1CCCCl)=NCC2,-27.5
12,CC1(C2(C)SCCS2)SCCS1,-8.55
13,ON=C1CCN(c2ccccc2)CC1,1.6
14,N/N=C(\c1ccccc1)C(Nc1ccccc1)c1ccccc1 (stereo not given),-5.15
15,CCC(O)C(CC)[N+](=O)[O-] (stereo not given),-2.8
16,CCCCCCCCCCCCOc1ccc(Sc2ccc([N+](=O)[O-])cc2)cc1,5.1
17,CC(C(=O)c1ccncc1)c1ccccn1 (stereo not given),-12.9
18,Cc1cccc(N2CCN(S(C)(=O)=O)CC2)c1,6.75
19,CC(O)(C#Cc1ccccc1)c1nc2ccccc2s1 (stereo not given),17.2
20,CCc1ccc[n+](CCc2c[nH]c3ccccc23)c1,1.35

row,SMILES,growth inhibition [%]
1,O=C(O)C(Cc1cccs1)C(=O)OCCc1ccccc1 (stereo not given),-13.7
2,COc1ccc(NC(=S)NN=C(C)c2cccc(C(C)=NNC(=S)Nc3ccc(OC)cc3)n2)cc1,-14.3
3,O=[N+]([O-])c1ccc(CCCCCc2ccccc2)cc1,4.5
4,CC1=Nc2cc(C)c(C)cc2N2C1=CC1=C(C(=O)c3cc4ccccc4cc3C1=O)C2C (stereo not given),-3.85
5,CCCCCOc1ccc(C2=C(c3ccccc3)C(=O)C(c3ccccc3)=C2c2ccccc2)cc1,-3.15
6,CC(C)=C1CCC(CN2CCCC2)C1=O (stereo not given),6.2
7,Cc1[nH]c2ccccc2c1C(c1ccccc1O)c1c(C)[nH]c2ccccc12,13.2
8,O=C1O/C(=C/c2ccc(O)cc2)c2ccccc21,6.9
9,CN(c1ccccc1)c1nc(=[N+](C)C)ss1,4.3
10,CCN(CC)CCOCCO,0.95
11,O=C(CC(=O)CC(O)(C(F)(F)F)C(F)(F)F)CC(O)(C(F)(F)F)C(F)(F)F,55.9
12,O=C(O)C(CO)NC(=O)C1CCCN1C(=O)OCc1ccccc1 (stereo not drawn) (Cbz-Pro-Ser-OH; configuration not given here),-4.75
13,CCOC(CN(Cc1ccccc1)CC(OCC)OCC)OCC,9.8
14,COc1cccc(NC(=O)CC(=O)N2N=C(n3ccc4ccccc43)CC2c2ccccc2)c1 (stereo not given),-3.1
15,CC(=O)c1cccc(C(C)=O)c1N=Cc1ccc(Cl)cc1,-18.1
16,O=S(=O)(Cl)C1c2ccccc2-c2ccccc21,23.2
17,CCCCCC/C(C=O)=C\c1ccccc1,-4.6
18,O=S(=O)(O/C(=C(\OS(=O)(=O)C(F)(F)F)c1ccccc1)c1ccccc1)C(F)(F)F,-2.65
19,C=CCNCc1cc(Cl)cc(Cl)c1O,-10.2
20,CC(=O)N(CCc1ccccc1)C(C)(C#N)c1ccccc1 (stereo not given),-12.2
